The record followed here is PubChem BioAssay (EPA / NIEHS).

Active and inactive are the calls of the source. How the source made its calls: active means hit-call score of the fitted dose curve at least 0.9, where 1 is the maximum; inactive means score below 0.9.

One may read the AC50 as the concentration at which the activity in the assay is half-maximal.

Experiment [1] has as its target Bile acid receptor (Homo sapiens) (UniProt Q96RI1). Kind of experiment: ATG_IR1_CIS: Attagene CIS-FACTORIAL HepG2 Assay for human Nuclear Receptor Subfamily 1 Group H Member 4 (NR1H4), IR1 submotif (AID 2282946). The following applies: IR1 reporter transcription, actives raise or lower the signal. In outline: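 Cells (human HepG2) carry transiently transfected cis-promoter reporter transcription units. Compounds are incubated 24 h, total RNA is reverse-transcribed and amplified, and labelled fragments are resolved by capillary electrophoresis. Curves use DMSO as baseline.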

Experiment [2] in a line: ATG_ISRE_CIS: Attagene CIS-FACTORIAL HepG2 Assay for human Interferon Regulatory Factor 1 (IRF1) binding to an Interferon-Stimulated Response Element (ISRE) (AID 2282948). The settings on record: HepG2 ISRE cis-reporter (Attagene), mRNA transcription readout; actives raise or lower the signal. A digest of the protocol: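 HepG2 cells transiently transfected with multiplexed cis-promoter reporter units; after 24 h compound exposure, reporter mRNA quantified by RT-PCR, FAM labelling, HpaI digestion and capillary electrophoresis. Bidirectional fit versus DMSO baseline.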

A short description of experiment [3]: ATG_M_32_CIS: Attagene CIS-FACTORIAL HepG2 Assay for M32 Transcription Factor (Internal Marker) (AID 2282949).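 Further: background control marker of the multiplexed CIS panel rather than a real target.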 The settings on record: HepG2 Attagene cis-factorial M32 reporter, mRNA; actives raise or lower the signal. In outline:
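Internal background marker read-out: RT-PCR/capillary electrophoresis fluorescence of reporter transcripts from transiently transfected HepG2 cells after 24 h chemical exposure. Activity fitted bidirectionally relative to DMSO negative control.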

Experiment [4] can be described thus: ATG_M_06_CIS: Attagene CIS-FACTORIAL HepG2 Assay for M06 Transcription Factor (Internal Marker) (AID 2282950). The settings on record: HepG2 Attagene CIS-FACTORIAL M06 internal marker reporter; actives raise or lower the signal. A digest of the protocol:
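Internal background marker within multiplexed cis-reporter HepG2 system. Cells transiently transfected, dosed 24 h; reporter mRNA measured by RT-PCR, HpaI digestion and capillary electrophoresis. Bidirectional fit relative to DMSO.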

The target of experiment [5] is Hypoxia-inducible factor 1-alpha (Homo sapiens) (UniProt Q16665). Kind of experiment: ATG_HIF1a_CIS: Attagene CIS-FACTORIAL HepG2 Assay for human Hypoxia Inducible Factor 1 (HIF1A) (AID 2282951). The following applies: HepG2 Attagene cis-factorial HIF1a reporter transcription; actives raise or lower the signal. A digest of the protocol: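 HepG2, transient cis-reporter library, 24 h dosing. RNA → RT (oligo dT) → PCR → 6-FAM primer extension → HpaI → CE. Bidirectional curve fit vs DMSO.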
Sequence of Hypoxia-inducible factor 1-alpha (Homo sapiens) (Q16665 whole entry, looked up): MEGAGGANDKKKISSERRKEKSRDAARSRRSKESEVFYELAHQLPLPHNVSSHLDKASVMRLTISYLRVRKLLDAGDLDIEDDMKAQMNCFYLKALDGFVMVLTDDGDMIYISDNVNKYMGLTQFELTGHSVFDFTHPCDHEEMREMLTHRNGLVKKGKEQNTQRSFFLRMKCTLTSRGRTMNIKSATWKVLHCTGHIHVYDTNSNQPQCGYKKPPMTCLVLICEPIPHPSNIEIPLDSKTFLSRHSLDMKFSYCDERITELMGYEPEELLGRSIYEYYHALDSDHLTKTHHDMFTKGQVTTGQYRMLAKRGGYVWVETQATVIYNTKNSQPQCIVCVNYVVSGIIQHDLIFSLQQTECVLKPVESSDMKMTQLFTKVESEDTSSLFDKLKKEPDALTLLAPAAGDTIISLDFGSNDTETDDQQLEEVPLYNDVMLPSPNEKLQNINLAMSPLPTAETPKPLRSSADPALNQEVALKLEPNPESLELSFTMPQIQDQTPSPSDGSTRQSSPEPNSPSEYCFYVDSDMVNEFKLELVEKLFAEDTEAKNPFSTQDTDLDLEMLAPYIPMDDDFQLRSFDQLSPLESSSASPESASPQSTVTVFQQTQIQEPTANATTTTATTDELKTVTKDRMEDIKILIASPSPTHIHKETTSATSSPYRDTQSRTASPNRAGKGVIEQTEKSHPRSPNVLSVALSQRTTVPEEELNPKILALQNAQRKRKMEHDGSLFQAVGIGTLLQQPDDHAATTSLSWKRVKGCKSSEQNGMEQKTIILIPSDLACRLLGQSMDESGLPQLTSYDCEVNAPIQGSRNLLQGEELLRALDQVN

Experiment [6] deals with Hepatocyte nuclear factor 6 (Homo sapiens) (UniProt Q9UBC0). Kind of experiment: ATG_HNF6_CIS: Attagene CIS-FACTORIAL HepG2 Assay for human Hepatocyte Nuclear Factor 6 (HNF6) (AID 2282952). The settings on record: HepG2 Attagene cis-factorial HNF6 reporter transcription; actives raise or lower the signal. A digest of the protocol: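 Cells are HepG2 carrying transiently transfected cis-promoter reporter units. Treatment lasts 24 h, after which reporter transcripts are reverse-transcribed, amplified, FAM-labelled and sized by capillary electrophoresis. DMSO serves as baseline.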
Sequence of Hepatocyte nuclear factor 6 (Homo sapiens) (Q9UBC0 whole entry, looked up): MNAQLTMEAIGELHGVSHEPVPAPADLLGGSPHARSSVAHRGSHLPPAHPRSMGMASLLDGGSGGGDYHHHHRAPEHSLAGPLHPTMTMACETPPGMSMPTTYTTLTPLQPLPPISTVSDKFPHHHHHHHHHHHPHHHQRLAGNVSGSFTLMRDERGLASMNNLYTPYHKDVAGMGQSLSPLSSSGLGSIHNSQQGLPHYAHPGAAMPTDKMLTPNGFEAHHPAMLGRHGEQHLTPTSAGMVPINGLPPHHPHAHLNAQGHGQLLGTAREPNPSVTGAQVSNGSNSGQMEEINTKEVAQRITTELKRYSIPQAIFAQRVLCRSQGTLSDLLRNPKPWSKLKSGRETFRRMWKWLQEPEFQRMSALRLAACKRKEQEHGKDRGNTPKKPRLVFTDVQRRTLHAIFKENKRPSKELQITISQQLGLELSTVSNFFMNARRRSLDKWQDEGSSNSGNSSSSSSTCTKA

The target in experiment [7] is Heat shock factor protein 1 (Homo sapiens) (UniProt Q00613). As to the kind of experiment: ATG_HSE_CIS: Attagene CIS-FACTORIAL HepG2 Assay for human Heat Shock Transcription Factor 1 (HSE) (AID 2282953). The following applies: HepG2 HSE cis-reporter, Attagene RNA transcription; actives raise or lower the signal. A digest of the protocol: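 HepG2 cells transfected with cis-promoter reporter units sensing endogenous transcription factor activity; reporter mRNA quantified 24 h post-dose by RT-PCR and capillary electrophoresis of 6-FAM-labelled products. Bidirectional fitting against DMSO.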
Sequence of Heat shock factor protein 1 (Homo sapiens) (Q00613 whole entry, looked up): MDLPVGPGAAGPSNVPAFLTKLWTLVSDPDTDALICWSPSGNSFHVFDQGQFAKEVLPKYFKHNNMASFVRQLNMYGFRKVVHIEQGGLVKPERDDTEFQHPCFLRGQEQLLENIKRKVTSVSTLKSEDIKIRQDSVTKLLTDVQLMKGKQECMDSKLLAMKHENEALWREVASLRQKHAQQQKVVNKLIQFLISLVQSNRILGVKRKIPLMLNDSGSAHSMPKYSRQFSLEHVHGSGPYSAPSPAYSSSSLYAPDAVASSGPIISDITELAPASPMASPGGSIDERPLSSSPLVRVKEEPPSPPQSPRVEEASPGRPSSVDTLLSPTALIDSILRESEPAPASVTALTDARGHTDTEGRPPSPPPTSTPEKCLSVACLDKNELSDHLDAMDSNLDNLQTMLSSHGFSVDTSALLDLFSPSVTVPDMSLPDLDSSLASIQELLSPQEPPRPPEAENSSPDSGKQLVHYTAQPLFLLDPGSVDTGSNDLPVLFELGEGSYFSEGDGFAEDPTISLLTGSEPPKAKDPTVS

A short description of experiment [8]: ATG_MRE_CIS: Attagene CIS-FACTORIAL HepG2 Assay for human Metal Responsive Element (MRE) (AID 2282954). The settings on record: HepG2 MRE cis-reporter transcription, Attagene multiplex; actives raise or lower the signal. In outline:
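After a 24 h chemical exposure, transiently transfected HepG2 cells yield RNA whose reporter sequences are amplified, FAM-labelled and sized by capillary electrophoresis. Curves are fitted bidirectionally relative to DMSO.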

Experiment [9] in a line: ATG_PBREM_CIS: Attagene CIS-FACTORIAL HepG2 Assay for human Phenobarbital-responsive Enhancer Module (PBREM) (AID 2282955). The settings on record: HepG2 PBREM cis-reporter, Attagene multiplexed transcription; actives raise or lower the signal. A digest of the protocol: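 HepG2, transient MRTU transfection, 24 h dosing; RNA → oligo(dT) RT → PCR → 6-FAM extension → HpaI → CE. Bidirectional fit vs DMSO.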

The target in experiment [10] is Paired box protein Pax-6 (Homo sapiens) (UniProt P26367). As to the kind of experiment: ATG_Pax6_CIS: Attagene CIS-FACTORIAL HepG2 Assay for human Paired Box 6 (PAX6) (AID 2282956). The following applies: HepG2 CIS-FACTORIAL PAX6 reporter transcription, RNA readout; actives raise or lower the signal. A digest of the protocol: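 HepG2 cells transiently transfected with multiplexed cis-promoter reporter units (endogenous TF activity) were dosed for 24 h. Reporter mRNA was quantified by RT-PCR, 6-FAM labeling, HpaI digestion and capillary electrophoresis; bidirectional fitting versus DMSO baseline.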
Sequence of Paired box protein Pax-6 (Homo sapiens) (P26367 whole entry, looked up): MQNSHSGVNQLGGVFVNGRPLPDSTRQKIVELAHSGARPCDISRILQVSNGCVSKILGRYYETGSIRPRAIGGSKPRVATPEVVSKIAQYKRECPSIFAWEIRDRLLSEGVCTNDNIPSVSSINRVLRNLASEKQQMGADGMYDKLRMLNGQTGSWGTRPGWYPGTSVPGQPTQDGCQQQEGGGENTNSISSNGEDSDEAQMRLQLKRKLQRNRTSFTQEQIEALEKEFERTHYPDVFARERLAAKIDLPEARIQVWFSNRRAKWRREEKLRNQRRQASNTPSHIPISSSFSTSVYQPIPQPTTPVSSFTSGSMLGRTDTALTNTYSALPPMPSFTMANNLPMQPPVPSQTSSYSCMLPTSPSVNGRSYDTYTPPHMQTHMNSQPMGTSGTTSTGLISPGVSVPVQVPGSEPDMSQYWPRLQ

Experiment [11] in a line: ATG_PXRE_CIS: Attagene CIS-FACTORIAL HepG2 Assay for human Pregnane X Receptor Element (PXRE) (AID 2282957). The following applies: HepG2 Attagene CIS-FACTORIAL PXRE reporter, mRNA; actives raise or lower the signal. A digest of the protocol:
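Multiplexed cis-reporter assay in transiently transfected human HepG2 cells; 24 h chemical exposure. Reporter transcripts quantified by RT-PCR with fluorescent labeling and capillary electrophoresis.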

Experiment [12] can be described thus: ATG_PPRE_CIS: Attagene CIS-FACTORIAL HepG2 Assay for human Peroxisome Proliferator-activated Response Element (PPRE) (AID 2282958). The following applies: HepG2 PPRE cis-element reporter, Attagene transcription factor profiling; actives raise or lower the signal. In outline: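 Transcript-level reporter induction in transfected HepG2 cells after 24 h chemical exposure, quantified by fluorescence from RT-PCR products separated by capillary electrophoresis.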

The nature of experiment [13]: ATG_RORE_CIS: Attagene CIS-FACTORIAL HepG2 Assay for human RAR-related Orphan Receptor Element (RORE) (AID 2282959). The settings on record: HepG2 Attagene cis-factorial RORE reporter, mRNA; actives raise or lower the signal. In outline:
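Multiplexed reporter assay measuring mRNA induction from a cis promoter element in transiently transfected HepG2 cells after 24 h treatment. Detection via RT-PCR and capillary electrophoresis fluorescence; DMSO serves as baseline.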

Experiment [14] is described as follows: ATG_Sox_CIS: Attagene CIS-FACTORIAL HepG2 Assay for human SRY-box transcription factor (SOX) (AID 2282960). The settings on record: HepG2 Attagene cis-factorial SOX reporter, mRNA; actives raise or lower the signal. In outline: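 Cells were transfected with reporter constructs under cis-regulatory promoters, then exposed to chemicals for 24 h. Reporter transcripts were quantified by fluorescence after RT-PCR and capillary electrophoresis; activity was fitted in both directions against DMSO.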

Experiment [15] addresses Transcription factor Sp1 (Homo sapiens) (UniProt P08047). As to the kind of experiment: ATG_Sp1_CIS: Attagene CIS-FACTORIAL HepG2 Assay for human Specificity Protein 1 (Sp1) (AID 2282961). The settings on record: HepG2 Sp1 cis-reporter transcription, actives raise or lower the signal. In outline:
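Measures mRNA induction of an Sp1-linked reporter in HepG2 cells 24 h post-dosing. Multiplexed reporters read by RT-PCR and capillary electrophoresis; DMSO serves as negative control and baseline.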

Experiment [16] is described as follows: ATG_SREBP_CIS: Attagene CIS-FACTORIAL HepG2 Assay for human Sterol Regulatory Element Binding (SREBP) (AID 2282962). The following applies: HepG2 Attagene cis-factorial SREBP reporter, mRNA; actives raise or lower the signal. In outline: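 HepG2 cells transiently transfected with multiplexed cis-element reporter units report endogenous transcription factor activity. After 24 h of chemical exposure, reporter mRNA was quantified by RT-PCR, 6-FAM labelling, HpaI digestion and capillary electrophoresis; bidirectional fits used DMSO as baseline.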

The target in experiment [17] is Signal transducer and activator of transcription 3 (Homo sapiens) (UniProt P40763). Kind of experiment: ATG_STAT3_CIS: Attagene CIS-FACTORIAL HepG2 Assay for human Signal Transducer and Activator of Transcription 3 (STAT3) (AID 2282963). The settings on record: HepG2, Attagene cis-factorial STAT3 reporter transcription; actives raise or lower the signal. In outline:
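After a 24 h compound incubation, total RNA from MRTU-transfected HepG2 cells was converted to cDNA and reporter sequences PCR-amplified, labelled and profiled by capillary electrophoresis. Gain and loss of signal were referenced to DMSO.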

A short description of experiment [18]: ATG_TA_CIS: Attagene CIS-FACTORIAL HepG2 Assay for human TA Basal Promoter (AID 2282964). The settings on record: HepG2 Attagene CIS-factorial TA basal promoter reporter; actives raise or lower the signal. A digest of the protocol:
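HepG2 cells transiently transfected with multiple reporter units under cis promoter elements, reporting endogenous transcription factor activity; this endpoint tracks the TA basal promoter as background control. Reporter mRNA after 24 h dosing measured by RT-PCR/capillary electrophoresis; bidirectional fits versus DMSO.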

Experiment [19] can be described thus: ATG_TCF_b_cat_CIS: Attagene CIS-FACTORIAL HepG2 Assay for human T-Cell-Factor with beta-catenin (TCF/b-cat) (AID 2282965). The settings on record: HepG2 TCF/beta-catenin cis-reporter transcription, actives raise or lower the signal. In outline: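 Endogenous transcription factor activity is captured through cis-promoter reporter constructs transiently introduced into human HepG2 liver cells. Induced reporter mRNA is measured after 24 h and fitted bidirectionally relative to DMSO.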

Experiment [20] can be described thus: ATG_GRE_CIS: Attagene CIS-FACTORIAL HepG2 Assay for human Glucocorticoid Response Elements (GRE) (AID 2282947). The settings on record: HepG2 GRE cis-reporter, Attagene multiplex mRNA; actives raise or lower the signal. A digest of the protocol:
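Assay uses human hepatoma HepG2 cells transfected with cis-promoter reporter units, exposed 24 h. mRNA from reporters detected by RT-PCR plus capillary electrophoresis; DMSO serves as negative control and baseline.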

Sequence of Signal transducer and activator of transcription 3 (Homo sapiens) (P40763 whole entry, looked up): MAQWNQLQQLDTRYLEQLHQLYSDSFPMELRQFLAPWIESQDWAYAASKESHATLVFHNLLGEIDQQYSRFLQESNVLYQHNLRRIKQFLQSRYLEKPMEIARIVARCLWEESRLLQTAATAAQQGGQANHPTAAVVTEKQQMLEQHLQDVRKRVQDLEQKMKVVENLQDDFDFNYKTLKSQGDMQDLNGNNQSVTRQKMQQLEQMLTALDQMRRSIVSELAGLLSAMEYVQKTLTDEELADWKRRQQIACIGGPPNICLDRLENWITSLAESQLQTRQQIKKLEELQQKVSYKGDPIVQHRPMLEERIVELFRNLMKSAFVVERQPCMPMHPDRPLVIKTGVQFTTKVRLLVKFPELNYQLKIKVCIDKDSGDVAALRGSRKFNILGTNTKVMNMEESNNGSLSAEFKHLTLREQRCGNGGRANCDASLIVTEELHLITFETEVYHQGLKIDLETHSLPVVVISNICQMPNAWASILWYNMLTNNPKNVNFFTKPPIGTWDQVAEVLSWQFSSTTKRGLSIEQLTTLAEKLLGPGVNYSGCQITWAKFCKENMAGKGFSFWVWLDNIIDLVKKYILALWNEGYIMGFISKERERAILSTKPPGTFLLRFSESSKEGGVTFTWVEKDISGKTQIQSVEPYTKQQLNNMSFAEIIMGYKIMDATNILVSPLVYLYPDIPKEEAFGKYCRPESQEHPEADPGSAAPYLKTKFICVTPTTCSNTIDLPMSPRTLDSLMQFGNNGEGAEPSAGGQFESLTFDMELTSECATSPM
Sequence of Bile acid receptor (Homo sapiens) (Q96RI1 whole entry, looked up, the tested form may be a part): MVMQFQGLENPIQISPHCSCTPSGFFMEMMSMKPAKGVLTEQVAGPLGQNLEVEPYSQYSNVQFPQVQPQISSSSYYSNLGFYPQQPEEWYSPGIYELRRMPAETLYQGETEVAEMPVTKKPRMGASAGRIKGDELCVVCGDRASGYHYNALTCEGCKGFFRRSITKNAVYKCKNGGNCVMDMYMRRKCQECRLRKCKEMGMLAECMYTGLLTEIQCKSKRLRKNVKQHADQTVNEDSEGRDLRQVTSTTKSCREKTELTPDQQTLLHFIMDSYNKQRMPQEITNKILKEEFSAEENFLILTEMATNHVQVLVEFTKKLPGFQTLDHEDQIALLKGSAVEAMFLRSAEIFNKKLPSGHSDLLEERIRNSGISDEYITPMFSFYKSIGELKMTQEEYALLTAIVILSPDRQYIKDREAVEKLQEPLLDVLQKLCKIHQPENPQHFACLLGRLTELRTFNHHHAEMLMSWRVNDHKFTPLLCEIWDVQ
Sequence of Transcription factor Sp1 (Homo sapiens) (P08047 whole entry, looked up): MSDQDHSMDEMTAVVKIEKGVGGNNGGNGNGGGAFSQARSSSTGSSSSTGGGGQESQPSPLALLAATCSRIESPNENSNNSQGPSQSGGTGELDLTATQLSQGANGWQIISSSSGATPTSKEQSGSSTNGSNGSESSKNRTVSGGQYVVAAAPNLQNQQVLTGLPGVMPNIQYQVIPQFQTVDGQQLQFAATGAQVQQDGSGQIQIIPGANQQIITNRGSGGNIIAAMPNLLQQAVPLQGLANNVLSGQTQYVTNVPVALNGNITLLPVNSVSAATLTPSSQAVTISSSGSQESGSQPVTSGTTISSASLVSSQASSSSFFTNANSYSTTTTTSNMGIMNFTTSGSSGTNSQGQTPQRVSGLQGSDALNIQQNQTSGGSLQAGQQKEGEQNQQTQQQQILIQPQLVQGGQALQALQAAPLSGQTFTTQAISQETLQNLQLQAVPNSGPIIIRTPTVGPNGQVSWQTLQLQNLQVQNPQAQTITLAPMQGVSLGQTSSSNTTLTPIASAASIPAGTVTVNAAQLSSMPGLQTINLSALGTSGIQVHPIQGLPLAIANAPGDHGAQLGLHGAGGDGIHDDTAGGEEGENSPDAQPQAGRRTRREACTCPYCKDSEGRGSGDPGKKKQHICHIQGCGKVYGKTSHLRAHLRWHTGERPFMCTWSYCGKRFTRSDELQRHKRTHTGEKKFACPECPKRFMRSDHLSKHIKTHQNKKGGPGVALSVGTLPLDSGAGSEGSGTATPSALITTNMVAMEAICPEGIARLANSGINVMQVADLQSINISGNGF

On to `CCC(C)C=O` (stereo unspecified), for which the compound was called inactive in experiment [1], in experiment [2], in experiment [3], in [4], in experiment [5] and in [6]. The outcome in [7], in experiment [8], in [9], in experiment [10], in [11] and in [12] was inactive. Further, the call in experiment [13], in [14], in [15], in experiment [16], in [17] and in experiment [18] was inactive. The call in experiment [19] was inactive.

As for `CC[C@H]1OC(=O)[C@H](C)[C@@H](O[C@H]2C[C@@](C)(OC)[C@@H](O)[C@H](C)O2)[C@H](C)[C@@H](O[C@@H]2O[C@H](C)C[C@H](N(C)C)[C@H]2O)[C@](C)(O)C[C@@H](C)C(=NOCOCCOC)[C@H](C)[C@@H](O)[C@]1(C)O`, the outcome in experiment [1], in experiment [20], in [2], in experiment [3], in [5] and in [6] was inactive. For the same compound, the result in [7], in experiment [8], in experiment [10], in [12], in [13] and in experiment [15] was inactive. Moreover, the result in experiment [16], in experiment [18] and in experiment [19] was inactive.

As for `COC(=O)c1ccccc1OC`, the call in [1], in experiment [20], in experiment [3], in [5], in experiment [6] and in experiment [7] was inactive. In addition, the outcome in experiment [8], in experiment [10], in experiment [11], in [12], in experiment [13] and in experiment [14] was inactive. The call in experiment [16], in [17], in experiment [18] and in experiment [19] was inactive.

`C=CC(=O)OCC(Br)CBr` (stereo unspecified): the AC50 in experiment [1] is 65.3 µM (active); in experiment [2], 100 µM (active); in [7], 155 µM (active); in experiment [10], 34.5 µM (active); in experiment [17] it was 121 µM (active); in [19], 44.2 µM (active). Moreover, the compound was called inactive in experiment [20], in [3], in [5], in experiment [6], in experiment [8] and in experiment [11]. Moreover, the result in [13], in experiment [14], in [16] and in [18] was inactive.
